Measurements: ChEMBL document CHEMBL2218924, “A broad activity screen in support of a chemogenomic map for kinase signalling research and drug discovery” (Biochem J, 2013)

Biological target: T1, Serine/threonine-protein kinase Chk1 (Homo sapiens) (UniProt O14757)
T1 sequence (whole entry): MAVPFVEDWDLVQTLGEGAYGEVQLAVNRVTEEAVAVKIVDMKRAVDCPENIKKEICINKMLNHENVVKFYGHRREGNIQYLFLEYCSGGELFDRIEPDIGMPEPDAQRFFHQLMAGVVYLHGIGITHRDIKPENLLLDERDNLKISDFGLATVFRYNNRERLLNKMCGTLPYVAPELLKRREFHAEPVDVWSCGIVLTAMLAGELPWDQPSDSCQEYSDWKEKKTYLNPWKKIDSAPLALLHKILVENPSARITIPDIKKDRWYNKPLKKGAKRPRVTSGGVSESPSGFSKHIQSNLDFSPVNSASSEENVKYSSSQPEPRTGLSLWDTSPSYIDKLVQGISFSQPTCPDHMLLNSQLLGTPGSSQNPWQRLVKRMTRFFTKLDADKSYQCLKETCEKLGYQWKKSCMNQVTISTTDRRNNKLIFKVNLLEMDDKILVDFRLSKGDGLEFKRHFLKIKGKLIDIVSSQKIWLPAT
Settings: at 1 µM

SMILES	residual activity [%]
Nc1n[nH]c2nnc(-c3c(-c4ccccc4)nn4ccccc34)cc12	90
Cc1nc2cc3nc(-c4cccs4)cnc3cc2n1C	101
N#Cc1cnc2cnc(NCc3cccnc3)cc2c1Nc1ccc(F)c(Cl)c1	3
Nc1nc(Nc2ccc(S(N)(=O)=O)cc2)nn1C(=S)Nc1c(F)cccc1F	0
Oc1ccc(-c2nc(-c3ccc(F)cc3)c(-c3ccncc3)[nH]2)cc1	103
Cn1nc2c3c(cccc31)C(=O)c1ccccc1-2	94
COc1cccc(-c2cc(=O)c3ccccc3o2)c1N	104
CC[n+]1c(/C=C/N(C)c2ccccc2)n(-c2ccccc2)c2ccc(-c3nc4ccccc4s3)cc21	94
O=[N+]([O-])c1ccc(-c2nc(-c3ccc(F)cc3)c(-c3ccncc3)[nH]2)cc1	102
COc1cc2ncc(-c3ccccc3)nc2cc1OC	90
CCC(=O)Nc1ccc2ncnc(Nc3cccc(Br)c3)c2c1	85
CCOc1cc2ncnc(Nc3cccc(Br)c3)c2cc1OCC	85
c1ccc(-c2n[nH]c3c2oc2ccccc23)cc1	86
Nc1ccc2ncnc(NCCc3ccc(Oc4ccccc4)cc3)c2c1	94
CN(C)c1ccc(/C=C2\C(=O)Nc3ccccc32)cc1	90
O=Nc1c(-c2c(O)[nH]c3ccccc23)[nH]c2ccccc12	65
Cc1cncc2cccc(S(=O)(=O)N3CCCN(C(=O)CN)C[C@H]3C)c12	88
O=C(Nc1cccc(Nc2nccc(Nc3cccc(C(F)(F)F)c3)n2)c1)C1CC1	72

SMILES	residual activity [%]
CO[C@H]1C[C@@H]2CC[C@@H](C)[C@@](O)(O2)C(=O)C(=O)N2CCCC[C@H]2C(=O)O[C@H]([C@H](C)C[C@@H]2CC[C@@H](O)[C@H](OC)C2)CC(=O)[C@H](C)/C=C(\C)[C@@H](O)[C@@H](OC)C(=O)[C@H](C)C[C@H](C)/C=C/C=C/C=C/1C	77
CCN(CC)C(=O)c1ccc(Nc2nc(OCC3CCCCC3)c3nc[nH]c3n2)cc1	57
Oc1c2ccccc2c2c3c(cccc13)N=N2	72
N#CC(C#N)=C(N)/C(C#N)=C/c1ccc(O)cc1	90
O=C1NC(=O)/C(=C\c2ccc3nccnc3c2)S1	85
Cc1cc(Nc2nc(-c3ccccc3)nc3ccccc23)n[nH]1	54
COc1ccc(OC)c2c(=S)c3ccccc3[nH]c12	108
O=c1c2ccccc2[nH]c(=S)n1CCN1CCC(=C(c2ccc(F)cc2)c2ccc(F)cc2)CC1	95
Cn1cc(/C=C2\C(=O)Nc3ccc(S(N)(=O)=O)cc32)c2ccccc21	16
CC(C)n1cnc2/c(=N/c3cccc(Cl)c3)nc(NCCO)[nH]c21	38
COc1cc2ncnc(N3CCN(C(=O)Nc4ccc(Oc5ccccc5)cc4)CC3)c2cc1OC	82
O=c1cc(-c2cccc3c2Sc2ccccc2S3)oc(N2CCOCC2)c1	97
CN(C)CCCn1cc(C2=C(c3c[nH]c4ccccc34)C(=O)NC2=O)c2ccccc21	54
Cc1cccc(-c2[nH]c(C(C)(C)C)nc2-c2ccc3c(c2)OCO3)n1	88
COc1cc2ncnc(Nc3ccc(Oc4ccccc4)cc3)c2cc1OC	76
Cc1cc2ncc(-c3ccccc3)nc2cc1C	94
NC(=O)c1ccc2[nH]c(-c3ccc(Oc4ccc(Cl)cc4)cc3)nc2c1	91

Biological target: T1, Serine/threonine-protein kinase Chk1 (Homo sapiens)
Settings: at 10 µM

SMILES	residual activity [%]
Nc1n[nH]c2nnc(-c3c(-c4ccccc4)nn4ccccc34)cc12	82
Cc1nc2cc3nc(-c4cccs4)cnc3cc2n1C	108
N#Cc1cnc2cnc(NCc3cccnc3)cc2c1Nc1ccc(F)c(Cl)c1	1
Nc1nc(Nc2ccc(S(N)(=O)=O)cc2)nn1C(=S)Nc1c(F)cccc1F	-1
Oc1ccc(-c2nc(-c3ccc(F)cc3)c(-c3ccncc3)[nH]2)cc1	92
Cn1nc2c3c(cccc31)C(=O)c1ccccc1-2	75
COc1cccc(-c2cc(=O)c3ccccc3o2)c1N	90
CC[n+]1c(/C=C/N(C)c2ccccc2)n(-c2ccccc2)c2ccc(-c3nc4ccccc4s3)cc21	83
O=[N+]([O-])c1ccc(-c2nc(-c3ccc(F)cc3)c(-c3ccncc3)[nH]2)cc1	92
COc1cc2ncc(-c3ccccc3)nc2cc1OC	78
CCC(=O)Nc1ccc2ncnc(Nc3cccc(Br)c3)c2c1	87
CCOc1cc2ncnc(Nc3cccc(Br)c3)c2cc1OCC	82
c1ccc(-c2n[nH]c3c2oc2ccccc23)cc1	89
Nc1ccc2ncnc(NCCc3ccc(Oc4ccccc4)cc3)c2c1	72
CN(C)c1ccc(/C=C2\C(=O)Nc3ccccc32)cc1	72
O=Nc1c(-c2c(O)[nH]c3ccccc23)[nH]c2ccccc12	30
Cc1cncc2cccc(S(=O)(=O)N3CCCN(C(=O)CN)C[C@H]3C)c12	93

SMILES	residual activity [%]
O=C(Nc1cccc(Nc2nccc(Nc3cccc(C(F)(F)F)c3)n2)c1)C1CC1	77
CCN(CC)C(=O)c1ccc(Nc2nc(OCC3CCCCC3)c3nc[nH]c3n2)cc1	10
Oc1c2ccccc2c2c3c(cccc13)N=N2	32
N#CC(C#N)=C(N)/C(C#N)=C/c1ccc(O)cc1	96
O=C1NC(=O)/C(=C\c2ccc3nccnc3c2)S1	91
Cc1cc(Nc2nc(-c3ccccc3)nc3ccccc23)n[nH]1	16
COc1ccc(OC)c2c(=S)c3ccccc3[nH]c12	88
O=c1c2ccccc2[nH]c(=S)n1CCN1CCC(=C(c2ccc(F)cc2)c2ccc(F)cc2)CC1	104
Cn1cc(/C=C2\C(=O)Nc3ccc(S(N)(=O)=O)cc32)c2ccccc21	7
CC(C)n1cnc2/c(=N/c3cccc(Cl)c3)nc(NCCO)[nH]c21	25
COc1cc2ncnc(N3CCN(C(=O)Nc4ccc(Oc5ccccc5)cc4)CC3)c2cc1OC	80
O=c1cc(-c2cccc3c2Sc2ccccc2S3)oc(N2CCOCC2)c1	94
CN(C)CCCn1cc(C2=C(c3c[nH]c4ccccc34)C(=O)NC2=O)c2ccccc21	17
Cc1cccc(-c2[nH]c(C(C)(C)C)nc2-c2ccc3c(c2)OCO3)n1	92
COc1cc2ncnc(Nc3ccc(Oc4ccccc4)cc3)c2cc1OC	88
Cc1cc2ncc(-c3ccccc3)nc2cc1C	92
NC(=O)c1ccc2[nH]c(-c3ccc(Oc4ccc(Cl)cc4)cc3)nc2c1	97
